For assay [1], the target named is Aryl hydrocarbon receptor (Homo sapiens) (UniProt P35869). In words: qHTS assay to identify small molecule that activate the aryl hydrocarbon receptor (AhR) signaling pathway (AID 743085).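 For activation: HG2L7.5c1 human HepG2 liver cells with stably integrated DRE-driven firefly reporter; series mostly up to about 70 µM.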 Note: nearly all actives have a fitted effect of over 15% in size. Note: potency is the fitted concentration of half-maximal effect. The gist of the method:
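Steps: seed HepG2-AhR-luc cells; allow 5 h at 37C; pin-transfer test compound or vehicle; incubate 24 h at 37C; add viability dye (30 min, 37C) and read fluorescence; add luciferase substrate (30 min, RT) and read luminescence.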
On the technique in general: In qHTS, concentration-response curves come from the screen itself.

Assay [2] is described as follows: qHTS assay to identify small molecule phospholipidosis (PLD) inducers (AID 1259344; active = well fitted curve in the direction sought with a large enough effect; an effect the other way counts as inactive or inconclusive). Put shortly:
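Accumulated phospholipid, stained red by LipidTOX during 24 h compound treatment of HepG2 cells at 37 C, is quantified from images as pit number and intensity, normalised per cell using Hoechst-stained nuclei.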

The target in assay [3] is Nuclear receptor subfamily 1 group I member 2 (Rattus norvegicus) (UniProt Q9R1A7). In words: Rat pregnane X receptor (rPXR) activation by small molecules, qHTS assay (AID 1346983). Note: nearly all actives have a fitted effect of over 20% in size. Note: potency is the fitted concentration of half-maximal effect. To be noted: rPXR luciferase reporter cells, One-Glo luminescence, 24 h; max activation: stronger effect = higher value. The gist of the method: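 Luminescent readout (One-Glo luciferase, 30 min room temperature) followed 24 hr compound treatment at 37 C of rPXR cells plated 2,000 per well and preincubated 5hr; qHTS format with compounds delivered in DMSO.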

Assay [4] concerns the target Nuclear receptor subfamily 1 group I member 2 (Homo sapiens) (UniProt O75469). In words: CYP3A4 induction through human pregnane X receptor (PXR) by small molecules, qHTS assay (AID 1346984). Note: nearly all actives have a fitted effect of over 40% in size. Note: potency is the fitted concentration of half-maximal effect. Put shortly:
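HepG2-derived DPX-2 line carrying PXR plus a CYP3A4-promoter luciferase reporter; cells plated 5 hr, compound-exposed 24 hr at 37C. CYP3A4 activity probed with 3uM (final) Luciferin-IPA for 3hr, then luciferase read after One-Glo.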

Assay [5] has the same target. In words: Human pregnane X receptor (PXR) activation by small molecules, qHTS assay (AID 1346985). Note: nearly all actives have a fitted effect of over 40% in size. Note: potency is the fitted concentration of half-maximal effect. The gist of the method: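 DPX-2 cells (HepG2 co-transfected with a PXR response element and a CYP3A4-promoter luciferase construct) were seeded at 2,000 per well, rested 5 hr at 37C, then exposed to DMSO-dissolved compounds for 24 hr. Activation was read as luciferase luminescence.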

Assay [6] can be described thus: qHTS assay to identify aromatase inhibitors - cell viability counter screen (AID 743084).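 Note: cells stimulated with testosterone during compound exposure; nearly all actives have a fitted effect of over 55% in size.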 Note: potency is the fitted concentration of half-maximal effect.
Assay [7] is described as follows: qHTS assay to identify small molecule that activate the aryl hydrocarbon receptor (AhR) signaling pathway - cell viability counter screen (AID 743086). Note: nearly all actives have a fitted effect of over 45% in size. Note: potency is the fitted concentration of half-maximal effect. The gist of the method:
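Cytotoxicity counter screen: CellTiter-Fluor signal (30 min, 37 C) in 4000 HepG2 cells/well carrying the DRE-luciferase reporter, following 24 h compound exposure at 37 C.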

Assay [8] addresses Peroxisome proliferator-activated receptor gamma (Homo sapiens) (UniProt P37231). In words: qHTS assay to identify small molecule agonists of the peroxisome proliferator-activated receptor gamma (PPARg) signaling pathway (AID 743094; active = well fitted activation curve with a large enough effect in the signal ratio in the repeat runs, not every such curve was filed as active; the % refers to the signal ratio). Put shortly:
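HEK293H PPARg-bla cells, 5 h settle at 37C/5% CO2; compound (DMSO) 17 h, 37C; B/G FRET substrate 1 h RT; fluorescence intensity read-out. qHTS format.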

Molecules are shown by their SMILES. Inconclusive results are not listed. A number with no mark means an inactive call. Calls of active or inactive are those of the source. Unless noted, calls come from the whole dose curve; as a rule, active = well fitted curve in the direction sought with a large enough effect in the repeat runs; inconclusive = weak or mixed curves; inactive = no such curve, though single readings can be large; an effect the other way counts as inactive or inconclusive.
% is set by controls: 0 for no effect and ±100 for the full control effect.

Chain of Aryl hydrocarbon receptor (Homo sapiens) (P35869 whole entry, looked up): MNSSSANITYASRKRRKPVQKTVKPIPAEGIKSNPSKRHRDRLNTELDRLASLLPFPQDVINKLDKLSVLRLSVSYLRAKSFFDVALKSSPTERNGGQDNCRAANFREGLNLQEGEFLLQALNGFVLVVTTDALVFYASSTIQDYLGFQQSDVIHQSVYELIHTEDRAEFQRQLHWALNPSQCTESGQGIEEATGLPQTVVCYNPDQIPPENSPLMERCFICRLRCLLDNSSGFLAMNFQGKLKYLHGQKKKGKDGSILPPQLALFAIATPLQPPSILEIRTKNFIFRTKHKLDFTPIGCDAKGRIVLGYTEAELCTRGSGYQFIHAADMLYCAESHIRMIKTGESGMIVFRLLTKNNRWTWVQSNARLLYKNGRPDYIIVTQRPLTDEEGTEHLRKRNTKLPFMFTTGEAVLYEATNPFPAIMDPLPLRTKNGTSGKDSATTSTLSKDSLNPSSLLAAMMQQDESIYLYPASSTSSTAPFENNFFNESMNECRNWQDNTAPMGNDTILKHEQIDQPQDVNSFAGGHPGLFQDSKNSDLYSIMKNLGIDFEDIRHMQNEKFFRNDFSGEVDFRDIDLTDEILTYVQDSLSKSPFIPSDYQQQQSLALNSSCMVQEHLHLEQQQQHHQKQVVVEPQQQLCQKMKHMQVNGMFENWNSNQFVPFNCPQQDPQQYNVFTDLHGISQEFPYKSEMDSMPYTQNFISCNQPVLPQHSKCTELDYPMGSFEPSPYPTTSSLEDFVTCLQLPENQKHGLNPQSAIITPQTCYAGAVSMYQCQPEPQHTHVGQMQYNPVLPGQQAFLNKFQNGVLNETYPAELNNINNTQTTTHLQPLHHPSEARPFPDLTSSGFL
Chain of Peroxisome proliferator-activated receptor gamma (Homo sapiens) (P37231 whole entry, looked up): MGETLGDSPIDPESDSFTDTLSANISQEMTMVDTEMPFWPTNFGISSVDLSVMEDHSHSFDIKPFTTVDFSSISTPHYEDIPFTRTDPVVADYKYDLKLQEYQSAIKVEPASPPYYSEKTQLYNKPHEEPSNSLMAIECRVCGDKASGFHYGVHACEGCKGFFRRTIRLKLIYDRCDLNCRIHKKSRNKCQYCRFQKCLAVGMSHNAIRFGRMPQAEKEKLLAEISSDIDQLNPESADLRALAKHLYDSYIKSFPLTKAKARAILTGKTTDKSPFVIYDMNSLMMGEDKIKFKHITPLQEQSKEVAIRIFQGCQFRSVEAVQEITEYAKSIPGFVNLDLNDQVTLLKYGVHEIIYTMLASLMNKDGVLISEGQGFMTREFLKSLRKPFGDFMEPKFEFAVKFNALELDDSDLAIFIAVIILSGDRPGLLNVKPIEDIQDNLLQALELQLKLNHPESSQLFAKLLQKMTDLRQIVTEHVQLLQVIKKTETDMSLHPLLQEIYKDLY
Chain of Nuclear receptor subfamily 1 group I member 2 (Rattus norvegicus) (Q9R1A7 whole entry, looked up): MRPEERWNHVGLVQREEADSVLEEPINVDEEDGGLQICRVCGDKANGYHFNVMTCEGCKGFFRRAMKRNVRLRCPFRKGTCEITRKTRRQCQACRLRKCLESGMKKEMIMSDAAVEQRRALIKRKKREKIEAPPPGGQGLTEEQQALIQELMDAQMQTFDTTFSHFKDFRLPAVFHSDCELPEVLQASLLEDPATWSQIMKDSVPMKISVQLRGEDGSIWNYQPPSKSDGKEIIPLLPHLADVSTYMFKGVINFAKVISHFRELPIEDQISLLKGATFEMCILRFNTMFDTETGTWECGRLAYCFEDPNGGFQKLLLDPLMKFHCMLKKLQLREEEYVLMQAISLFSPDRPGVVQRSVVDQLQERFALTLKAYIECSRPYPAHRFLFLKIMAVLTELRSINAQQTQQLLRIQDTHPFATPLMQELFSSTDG

On to `Cc1cc2nc3c(=O)[nH]c(=O)nc-3n(C[C@H](O)[C@H](O)[C@H](O)COP(=O)(O)OP(=O)(O)OC[C@H]3O[C@@H](n4cnc5c(N)ncnc54)[C@H](O)[C@@H]3O)c2cc1C`, for which the Potency entry in assay [1], in assay [2], in assay [4] and in assay [5] was “inactive” throughout. For the same molecule, the max activation in assay [3] was -0.0695%.

On to `C=CCOc1ccc(CC(=O)O)cc1Cl`, for which the Potency entry in assay [6], in assay [7], in assay [2], in assay [4] and in assay [5] was “inactive” each time. Also, the max activation in assay [3] is -5.29%.

As to `NC(Cc1ccccc1)C(=O)O` (configuration not stated), the Potency result in assay [6], in assay [7], in assay [8], in assay [2], in assay [4] and in assay [5] was “inactive” in each case. In addition, in assay [3], the max activation is 14.8%.

Regarding `COc1ccc2cc([C@H](C)CO)ccc2c1`, the Potency entry in assay [6], in assay [7], in assay [8], in assay [2], in assay [4] and in assay [5] was “inactive” throughout. In addition, the max activation in assay [3] is -2.68%.

As for `O=C(NNCS(=O)(=O)O)c1ccncc1`, the Potency entry in assay [6], in assay [7], in assay [8], in assay [2], in assay [4] and in assay [5] was “inactive” in each case. Moreover, in assay [3], the max activation is -0.625%.

For the molecule `CCN(CC)CCC(=O)N1c2ccccc2Sc2ccc(C(F)(F)F)cc21`, the Potency result in assay [6], in assay [1], in assay [8] and in assay [2] was “inactive” in each case. In assay [3], the max activation is -1.59%. In addition, the Potency was 1 µM (active) in assay [4] and 6.31 µM (active) in assay [5].

Regarding `Cc1c(Cl)cccc1Nc1ncccc1C(=O)O`, the Potency result in assay [6], in assay [7], in assay [8], in assay [2], in assay [4] and in assay [5] was “inactive” in each case. Moreover, the max activation in assay [3] was 0.0958%.

Turning to `CCCCCCCCCCCCOCCCN`, the Potency result in assay [6], in assay [7], in assay [2], in assay [4] and in assay [5] was “inactive” throughout. Besides, the max activation in assay [3] was -3.73%.

Regarding `CCCCCc1ccc(C)cc1O`, the Potency result in assay [6], in assay [7], in assay [8], in assay [2], in assay [4] and in assay [5] was “inactive” each time. The max activation in assay [3] is 4.82%.

As for `O=C(Cc1cccs1)N[C@@H]1C(=O)N2C(C(=O)[O-])=C(C[n+]3ccccc3)CS[C@H]12`, the Potency entry in assay [6], in assay [7], in assay [8], in assay [2], in assay [4] and in assay [5] was “inactive” each time. Besides, the max activation in assay [3] was -1.81%.

Take `COc1cc(-c2ccc(-[n+]3nc(-c4ccccc4)nn3-c3ccc([N+](=O)[O-])cc3)c(OC)c2)ccc1-[n+]1nc(-c2ccccc2)nn1-c1ccc([N+](=O)[O-])cc1`: the figures for the Potency in assay [6] and in assay [7] were 29.8 µM (active) and 26.6 µM (active), respectively. The Potency result in assay [2], in assay [4] and in assay [5] was “inactive” throughout. Also, the max activation in assay [3] was -16%.

In the case of `CN=C1C=CC(=C(c2ccc(N(C)C)cc2)c2ccc(N(C)C)cc2)C=C1`, the Potency in assay [6] and in assay [7] was 6.68 µM (active) in each case. For the same molecule, the Potency entry in assay [2], in assay [4] and in assay [5] was “inactive” in each case. Further, the max activation in assay [3] was -26%.

As to `O=C(OCc1ccccc1)c1cccnc1`, the Potency entry in assay [6], in assay [7], in assay [8], in assay [2], in assay [4] and in assay [5] was “inactive” throughout. The max activation in assay [3] is 6.76%.

Regarding `C=C1CC[C@@H]2[C@](C)(CO)[C@H](O)CC[C@@]2(C)[C@@H]1C/C=C1/C(=O)OC[C@H]1O`, the Potency result in assay [1], in assay [7], in assay [2], in assay [4] and in assay [5] was “inactive” throughout. The max activation in assay [3] was -5.66%.

For the molecule `O=[n+]1ccn([O-])c2ccccc21`, the Potency result in assay [7], in assay [2], in assay [4] and in assay [5] was “inactive” throughout. The max activation in assay [3] was -1.36%.

Turning to `O=C1C(=O)c2ncccc2-c2cccnc21`, the Potency entry in assay [6], in assay [8], in assay [2] and in assay [4] was “inactive” each time. Further, the Potency in assay [1] was 6.68 µM (active). Further, the max activation in assay [3] was -3.81%.

As for `CC(C)(C)NCC(O)c1ccc(O)c(CO)n1` (configuration not stated), the Potency result in assay [7], in assay [2], in assay [4] and in assay [5] was “inactive” each time. In addition, the max activation in assay [3] is -0.193%.

In the case of `OC[C@@H](O)C(O)[C@H](O)CO`, the Potency result in assay [6], in assay [1], in assay [7], in assay [8], in assay [2] and in assay [4] was “inactive” each time. Moreover, the max activation in assay [3] was -1.82%.

As for `C=CCN1CCCC1CNC(=O)c1cc(S(N)(=O)=O)cc(OC)c1OC` (configuration not stated), the Potency result in assay [6], in assay [1], in assay [7], in assay [8] and in assay [2] was “inactive” in each case. Further, the max activation in assay [3] was -5.9%. Moreover, the Potency in assay [4] is 14.1 µM (active).

For the molecule `C=Cc1c(C)c2cc3nc(cc4[nH]c(cc5nc(cc1[nH]2)C(C)=C5CCC(=O)OC)c(CCC(=O)O)c4C)[C@@]1(C)C3=CC=C(C(=O)OC)[C@H]1C(=O)OC`, the Potency entry in assay [7], in assay [8], in assay [2], in assay [4] and in assay [5] was “inactive” each time. For the same molecule, the max activation in assay [3] is -3.53%.

`CCN(CC)Cc1cc(Nc2ccnc3cc(Cl)ccc23)ccc1O`: the Potency result in assay [1], in assay [7], in assay [2], in assay [4] and in assay [5] was “inactive” in each case. Further, the max activation in assay [3] is -2.52%.

For `CCCOc1ccc2nc(NC(=O)OC)sc2c1`, the Potency result in assay [6], in assay [7], in assay [8], in assay [2] and in assay [4] was “inactive” in each case. The Potency in assay [1] is 4.22 µM (active); in assay [3], 2.51 µM (active).

For `CCN(CC)CCCC(C)Nc1cc(/C=C/c2ccccc2Cl)nc2cc(Cl)ccc12` (configuration not stated), the results for the Potency in assay [1] and in assay [5] were 26.6 µM (active) and 22.4 µM (active), respectively. The Potency result in assay [8], in assay [2] and in assay [4] was “inactive” throughout. The max activation in assay [3] was -1.25%.

As to `CCCC(=O)O[C@]1(C(=O)COC(C)=O)CC[C@H]2[C@@H]3C[C@H](F)C4=CC(=O)C=C[C@]4(C)[C@@]3(F)[C@@H](O)C[C@@]21C`, the Potency result in assay [1], in assay [7], in assay [2], in assay [4] and in assay [5] was “inactive” each time. For the same molecule, the Potency in assay [3] was 2.51 µM (active).

(Values after PubChem BioAssay (Tox21).)
